Reference: PubChem BioAssay AID1159580 (chemical genetic matrix, 2015)
“And” between values parts separate entries of the source, which are not always exact repeats. Equal entries are not always repeated. About 2,000 (36%) of roughly 5,500 compounds were called active. About 18% were inconclusive and are not listed. Rule as the data show it: active = normalized growth mostly below about 0.91 (no sharp cut-off); inconclusive = no clear call, values can overlap the other calls; inactive = mostly above about 0.92. This is one part of the list.

Assay: chemical genetic growth profiling, strain panel (AID 1159580);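 also: tested at 20 µM; growth read once vehicle control cultures reached saturation at 30 °C; 1 = growth at the plate median or of vehicle wells; lower values mean less growth of the strain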
Conditions: S. cerevisiae deletion strains, growth OD
[1] = locus YGR229C, strain SMI1, stronger effect = lower value
[2] = locus YMR307W, strain GAS1, stronger effect = lower value
[3] = locus YNL322C, strain KRE1, stronger effect = lower value

Measured: normalized growth

C=C/C(C)=C/[C@@]1(C)SC(=O)C(C)=C1O
inactive: locus YAL040C, strain CLN3, stronger effect = lower value 0.998 | locus YCL061C, strain MRC1 (second series), stronger effect = lower value 1 | locus YDR150W, strain NUM1, stronger effect = lower value 1.01 | locus YDR363W, strain ESC2, stronger effect = lower value 1.02 | locus YER002W, strain NOP16, stronger effect = lower value 0.986 | locus YGR078C, strain PAC10, stronger effect = lower value 1.01 | [1] 1.01 | locus YJR075W, strain HOC1, stronger effect = lower value 1 | [2] 0.998 | locus YNL175C, strain NOP13, stronger effect = lower value 0.996 | locus YNL197C, strain WHI3, stronger effect = lower value 1 | locus YNL224C, strain SQS1, stronger effect = lower value 1 | [3] 0.999 | locus YOR083W, strain WHI5 (second series), stronger effect = lower value 0.999

C/C1=C/CC(C)(C)/C=C/C/C(C)=C/CC1
active: locus YDL074C, strain BRE1, stronger effect = lower value 0.769 | locus YDR162C, strain NBP2, stronger effect = lower value 0.611 | [1] 0.389 | locus YLR039C, strain RIC1, stronger effect = lower value 0.651 | [2] 0.536 | locus YOR184W, strain ser1, stronger effect = lower value 0.865 | locus YPL055C, strain LGE1, stronger effect = lower value 0.76
0.85 (active) and 1.03 (inactive): locus YHR030C, strain SLT2, stronger effect = lower value
inactive: locus YAL021C, strain ccr4, stronger effect = lower value 1.04 | locus YAL026C, strain drs2, stronger effect = lower value 0.983 | locus YAL030W, strain snc1, stronger effect = lower value 0.99 | locus YBL061C, strain skt5, stronger effect = lower value 0.985 | locus YBR009C, strain hhf1, stronger effect = lower value 0.983 | locus YBR021W, strain FUR4, stronger effect = lower value 0.95 | locus YBR023C, strain chs3, stronger effect = lower value 0.99 | locus YBR171W, strain sec66, stronger effect = lower value 0.953 | locus YBR229C, strain ROT2, stronger effect = lower value 1.03 | locus YBR231C, strain swc5, stronger effect = lower value 0.977 | locus YBR279W, strain paf1, stronger effect = lower value 0.999 | locus YCL011C, strain gbp2, stronger effect = lower value 1.02 | locus YCL016C, strain dcc1, stronger effect = lower value 1.01 | locus YCL029C, strain bik1, stronger effect = lower value 1.03 | locus YCL061C, strain MRC1, stronger effect = lower value 0.988 | locus YCL069W, strain vba3, stronger effect = lower value 0.991 | locus YCR088W, strain abp1, stronger effect = lower value 0.981 | locus YDL005C, strain med2, stronger effect = lower value 0.966 | locus YDL035C, strain GPR1, stronger effect = lower value 0.91 | locus YDL040C, strain nat1, stronger effect = lower value 0.987 | locus YDL101C, strain DUN1, stronger effect = lower value 1.01 | locus YDL185W, strain tfp1, stronger effect = lower value 1 | locus YDL192W, strain arf1, stronger effect = lower value 0.988 | locus YDR001C, strain nth1, stronger effect = lower value 0.985 | locus YDR069C, strain doa4, stronger effect = lower value 0.989 | locus YDR101C, strain arx1, stronger effect = lower value 0.991 | locus YDR137W, strain rgp1, stronger effect = lower value 0.973 | locus YDR159W, strain sac3, stronger effect = lower value 0.975 | locus YDR195W, strain ref2 0.951 | locus YDR297W, strain sur2, stronger effect = lower value 0.988 | locus YDR318W, strain mcm21, stronger effect = lower value 1.01 | locus YDR334W, strain swr1, stronger effect = lower value 0.981 | locus YDR335W, strain msn5, stronger effect = lower value 0.998 | locus YDR388W, stronger effect = lower value 0.998 | locus YDR392W, strain spt3, stronger effect = lower value 0.961 | locus YDR502C, strain sam2, stronger effect = lower value 0.983 | locus YEL003W, strain gim4, stronger effect = lower value 0.983 | locus YEL037C, strain rad23, stronger effect = lower value 0.984 | locus YEL061C, strain CIN8 (second series), stronger effect = lower value 0.982 | locus YEL061C, strain CIN8, stronger effect = lower value 0.988 | locus YER015W, strain faa2, stronger effect = lower value 1 | locus YER016W, strain bim1, stronger effect = lower value 0.987 | locus YER110C, stronger effect = lower value 1.01 | locus YER111C, strain swi4, stronger effect = lower value 0.968 | locus YER155C, strain BEM2 (second series), stronger effect = lower value 1.01 | locus YER155C, strain BEM2, stronger effect = lower value 1 | locus YER167W, strain BCK2, stronger effect = lower value 0.98 | locus YFR010W, strain ubp6, stronger effect = lower value 0.978 | locus YGL078C, strain dbp3, stronger effect = lower value 0.985 | locus YGL086W, strain mad1, stronger effect = lower value 1 | locus YGL167C, strain pmr1, stronger effect = lower value 0.977 | locus YGL173C, strain kem1, stronger effect = lower value 0.96 | locus YGL227W, strain vid30, stronger effect = lower value 0.978 | locus YGL240W, strain doc1, stronger effect = lower value 0.956 | locus YGL248W, strain PDE1, stronger effect = lower value 1.01 | locus YGL253W, strain hxk2, stronger effect = lower value 0.957 | locus YGR135W, strain pre9, stronger effect = lower value 0.967 | locus YGR252W, strain gcn5, stronger effect = lower value 1.01 | locus YHR013C, strain ard1, stronger effect = lower value 1 | locus YHR027C, strain rpn1, stronger effect = lower value 0.97 | locus YHR079C, strain IRE1 (second series), stronger effect = lower value 1.01 | locus YHR079C, strain IRE1, stronger effect = lower value 1.02 | locus YHR094C, strain hxt1, stronger effect = lower value 1.01 | locus YHR129C, strain ARP1, stronger effect = lower value 1.01 | locus YHR142W, strain chs7, stronger effect = lower value 1 | locus YHR200W, strain rpn10, stronger effect = lower value 1.01 | locus YIL066C, strain RNR3, stronger effect = lower value 1.01 | locus YIL073C, strain SPO22, stronger effect = lower value 0.95 | locus YIL125W, strain kgd1, stronger effect = lower value 0.991 | locus YIR030C, strain dcg1, stronger effect = lower value 1 | locus YJL092W, strain hpr5, stronger effect = lower value 0.988 | locus YJL095W, strain BCK1 (second series), stronger effect = lower value 1 | locus YJL095W, strain BCK1, stronger effect = lower value 0.831 and 1.06 | locus YJL115W, strain asf1, stronger effect = lower value 0.988 | locus YJL129C, strain trk1, stronger effect = lower value 0.981 | locus YJL134W, strain LCB3, stronger effect = lower value 1 | locus YJL154C, strain vps35, stronger effect = lower value 0.981 | locus YJL164C, strain tpk1, stronger effect = lower value 1.01 | locus YJL166W, strain qcr8, stronger effect = lower value 0.985 | locus YJL168C, strain set2, stronger effect = lower value 1.02 | locus YJL187C, strain SWE1 (second series), stronger effect = lower value 0.976 | locus YJR043C, strain POL32, stronger effect = lower value 0.964 | locus YJR066W, strain TOR1, stronger effect = lower value 0.986 | locus YKL009W, strain mrt4, stronger effect = lower value 0.962 | locus YKL068W, stronger effect = lower value 0.991 | locus YKL085W, strain MDH1 (second series), stronger effect = lower value 0.963 | locus YKL085W, strain MDH1, stronger effect = lower value 0.963 | locus YKL160W, strain elf1, stronger effect = lower value 1.02 | locus YKR001C, strain vps1, stronger effect = lower value 0.98 | locus YKR026C, strain gcn3, stronger effect = lower value 0.983 | locus YKR091W, strain srl3, stronger effect = lower value 0.987 | locus YLL001W, strain dnm1, stronger effect = lower value 1 | locus YLL026W, stronger effect = lower value 0.99 | locus YLL041C, strain sdh2, stronger effect = lower value 0.998 | locus YLR027C, strain aat2, stronger effect = lower value 1.01 | locus YLR058C, strain SHM2, stronger effect = lower value 1.01 | locus YLR102C, strain apc9, stronger effect = lower value 1.01 | locus YLR113W, strain HOG1, stronger effect = lower value 1.02 | locus YLR221C, strain rsa3, stronger effect = lower value 0.961 | locus YLR258W, strain gsy2, stronger effect = lower value 0.998 | locus YLR262C, strain YPT6 (second series), stronger effect = lower value 0.994 | locus YLR262C, strain YPT6, stronger effect = lower value 0.789 | locus YLR268W, strain sec22, stronger effect = lower value 1 | locus YLR320W, strain mms22, stronger effect = lower value 0.968 | locus YLR330W, strain CHS5, stronger effect = lower value 0.974 | locus YLR342W, strain FKS1 (second series), stronger effect = lower value 0.986 | locus YLR342W, strain FKS1, stronger effect = lower value 0.989 | locus YLR357W, strain rsc2, stronger effect = lower value 0.968 | locus YLR370C, strain arc18, stronger effect = lower value 1.01 | locus YLR371W, strain rom2, stronger effect = lower value 0.998 | locus YLR384C, strain iki3, stronger effect = lower value 0.984 | locus YLR418C, strain cdc73, stronger effect = lower value 0.929 | locus YML016C, strain PPZ1, stronger effect = lower value 1.04 | locus YML032C, strain rad52, stronger effect = lower value 0.99 | locus YML120C, strain ndi1, stronger effect = lower value 1 | locus YML124C, strain tub3, stronger effect = lower value 1.01 | locus YMR058W, strain fet3, stronger effect = lower value 0.992 | locus YMR078C, strain ctf18, stronger effect = lower value 1.01 | locus YMR125W, strain sto1, stronger effect = lower value 1.01 | locus YMR129W, stronger effect = lower value 0.992 | locus YMR205C, strain PFK2, stronger effect = lower value 0.994 | locus YMR223W, strain ubp8, stronger effect = lower value 1 | locus YMR231W, strain pep5, stronger effect = lower value 0.966 | locus YNL067W, strain RPL9B, stronger effect = lower value 0.869 | locus YNL071W, strain lat1, stronger effect = lower value 0.998 | locus YNL183C, strain NPR1, stronger effect = lower value 0.995 | locus YNL209W, strain ssb2, stronger effect = lower value 1 | locus YNL233W, strain BNI4, stronger effect = lower value 0.96 | locus YNL250W, strain rad50, stronger effect = lower value 0.973 | locus YNL271C, strain bni1, stronger effect = lower value 0.998 | locus YNL298W, strain CLA4, stronger effect = lower value 0.989 | locus YNL307C, strain MCK1, stronger effect = lower value 1.02 | locus YNL322C, strain KRE1 (second series), stronger effect = lower value 0.979 | [3] 0.973 | locus YNR049C, strain mso1, stronger effect = lower value 0.976 | locus YNR052C, strain pop2, stronger effect = lower value 0.964 | locus YOL006C, strain TOP1, stronger effect = lower value 0.917 | locus YOL012C, strain htz1 1.09 | locus YOL147C, strain pex11, stronger effect = lower value 1.02 | locus YOR001W, strain rrp6, stronger effect = lower value 0.944 | locus YOR061W, strain CKA2, stronger effect = lower value 1.03 | locus YOR069W, strain VPS5, stronger effect = lower value 1.02 | locus YOR070C, strain gyp1, stronger effect = lower value 0.983 | locus YOR080W, strain dia2, stronger effect = lower value 0.969 | locus YOR083W, strain WHI5, stronger effect = lower value 1.02 | locus YOR106W, strain vam3, stronger effect = lower value 0.995 | locus YOR136W, strain idh2, stronger effect = lower value 0.995 | locus YOR144C, strain elg1, stronger effect = lower value 1.01 | locus YOR231W, strain MKK1, stronger effect = lower value 1.02 | locus YOR265W, strain rbl2, stronger effect = lower value 0.997 | locus YOR270C, strain vph1, stronger effect = lower value 0.932 | locus YOR290C, strain snf2, stronger effect = lower value 0.995 | locus YOR316C, strain cot1, stronger effect = lower value 1.01 | locus YPL051W, strain arl3, stronger effect = lower value 0.991 | locus YPL078C, strain atp4, stronger effect = lower value 1.01 | locus YPL106C, strain sse1, stronger effect = lower value 1.03 | locus YPL240C, strain hsp82, stronger effect = lower value 1.02 | locus YPL241C, strain CIN2, stronger effect = lower value 1.02 | locus YPL256C, strain CLN2, stronger effect = lower value 1.06 | locus YPR119W, strain clb2, stronger effect = lower value 1.01 | locus YPR141C, strain kar3, stronger effect = lower value 1 | locus YPR163C, strain tif3, stronger effect = lower value 1.01 | locus YPR167C, strain met16, stronger effect = lower value 1.01 | strain wtn01, stronger effect = lower value 0.993
